In the library only some 2.8% were active in any assay of this set; here they are far more common.
PTHR1 ag: agonists of human PTHR1 parathyroid hormone receptor | Q03431 | HEK293 GP2 PTHR1 cells, GloSensor cAMP luminescence, 1 h | Potency, µM (highest dose often 115 µM), most hits filed as activators | actives 0.075% (n = 410,000); note: nearly all actives have a fitted effect of over 55% in size
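HEK-293-derived GP2 cells expressing PTHR1 and a GloSensor cAMP reporter, 3,000/well, plated overnight, given luciferin plus IBMX (each 0.5 mM as added) for 1 h at 37 °C, then compound for 1 h at 37 °C. Luminescence was read after 15 min at room temperature.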
CBFb-RUNX1 inh: CBF-beta/RUNX1 interaction disruption; Potency, µM (highest dose often 59.8 µM), hits mostly inhibitors; AID 1477; Q01196+Q13951; AlphaScreen CBFb-His/RUNX1-biotin binding, biochemical; 230,000 tested, under 10 active
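Inhibition was taken as any reduction in AlphaScreen signal from the CBF-beta–RUNX1 pair (His and biotin tags, 30 nM each), measured after compound (15 min) and bead (90 min) incubations at room temperature.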
MBNL1-CUG inh: MBNL1-poly(CUG) RNA binding inhibition. actives 0.036% (n = 280,000). Potency, µM (highest dose often 57.5 µM), hits mostly inhibitors. Q9NR56. TR-FRET MBNL1-His/biotin-(CUG)12 binding, 665/545 ratio. AID 2675; active = well fitted inhibition curve with a large enough effect in the signal ratio, with a control signal flat, not every such curve was filed as active; inconclusive = small, poorly fitted or top-dose-only effect, or effect the other way, or a change in a side signal; inactive = no such curve, though single readings can be large or run the other way; the % refers to the signal ratio
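TR-FRET between His-tagged MBNL1 and biotin-(CUG)12 RNA, detected with Tb anti-His antibody (0.055 ng/ul) and streptavidin-XL665 (5 nM), 60 min at room temperature. Compounds titrated 92 nM to 58 uM; 665/545 nm ratio normalized to buffer and complex controls.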
a7 integrin act: activators of alpha7 integrin expression for muscular dystrophy. Potency, µM (doses to about 38.3 µM), actives largely listed as activators. actives 0.064% (n = 350,000). alpha7betagal myoblasts, beta-gal FDG fluorescence, 48 h; note: nearly all actives have a fitted effect of over 60% in size
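Alpha7betagal+/- myoblasts (passage 13) were plated 16-24 hr, then exposed to compounds (1:260 dilution of DMSO stock) for 48 hours at 37C. After MPER lysis, β-galactosidase reporter activity was read as FDG fluorescence (ex 480/em 540) after 30 minutes.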
DRD3 agonist: activates the human D3 dopamine receptor; P35462; D3R DiscoveRx beta-arrestin cells, luminescence, 90 min; max activation, %; actives 0.58% (n = 410,000); AID 652048; in the data active = max activation above about 30%
Target sequence (P35462 whole entry, looked up): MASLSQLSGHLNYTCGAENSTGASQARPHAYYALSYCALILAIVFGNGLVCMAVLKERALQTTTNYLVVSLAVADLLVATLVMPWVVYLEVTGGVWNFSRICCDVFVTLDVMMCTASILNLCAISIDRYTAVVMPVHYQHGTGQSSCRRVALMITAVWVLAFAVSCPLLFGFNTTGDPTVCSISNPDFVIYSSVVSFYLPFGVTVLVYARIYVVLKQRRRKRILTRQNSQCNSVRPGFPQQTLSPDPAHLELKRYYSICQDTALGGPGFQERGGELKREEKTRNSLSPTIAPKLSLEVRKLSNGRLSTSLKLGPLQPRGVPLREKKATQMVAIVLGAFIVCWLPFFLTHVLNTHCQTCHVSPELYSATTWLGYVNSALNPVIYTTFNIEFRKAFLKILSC
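Agonist-mode cell screen: cells plated at 1500/well and incubated overnight at 37 °C, then exposed to library compounds for 90 min at 37 °C. Detection reagent was added for 30–60 min at room temperature, and luminescence was read.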
D3 antag: D3 dopamine receptor (human) antagonism. P35462. D3R cells, DiscoveRx beta-arrestin luminescence, antagonist mode; hits give low values. max response, negative = inhibition, %. actives 2.5% (n = 360,000). AID 652054; in the data active = max response below about -50%; inconclusive = no clear call, values can overlap the other calls
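Cells plated overnight at 1500 cells/well, then exposed to library compounds with dopamine controls for 90 minutes at 37 degrees C. DiscoveRx reagent added for 30–60 minutes at room temperature; luminescence read, quantitative HTS format.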
Hits are given with their value; . = inactive; ? = inconclusive; / = not tested or not shown; [ ] = dose if it differs, or a comment. Unless noted, calls come from the whole dose curve; as a rule, active = well fitted curve in the direction sought with a large enough effect; inconclusive = small, poorly fitted or top-dose-only effect, or another doubt; inactive = no such curve, though single readings can be large; an effect the other way counts as inactive or inconclusive.

SMILES	PTHR1 ag	CBFb-RUNX1 inh	MBNL1-CUG inh	a7 integrin act	DRD3 agonist	D3 antag
CNc1ccc2nc3ccccc3[n+](C)c2c1	.	/	?	.	.	-59
COc1ccc(N2CCN(CCCNC(=O)c3cnn(-c4ccc(F)cc4)c3-n3cccc3)CC2)cc1	.	/	/	/	.	/
NCC1OC(O[C@@H]2[C@H](O)[C@@H](OC3C(O)C(N)CC(N)C3OC3OC(CO)C(O)C(O)C3N)O[C@@H]2CO)C(N)C(O)C1O (stereo partly specified)	/	.	/	/	/	/
CCOC(=O)Cn1c(-c2ccccc2)ccc(C#N)c1=O	.	.	.	.	.	.
Brc1ccc2c(c1)-n1nncc1CN(CC1CCCCC1)C2	.	/	/	/	.	?
O=C(C1CCCO1)N1CCC2(CC1)OCCO2 (stereo unspecified)	.	.	.	.	.	-60
O=P(c1ccccc1)(c1ccccc1)N(c1ccccc1)c1ccccc1	.	.	.	?	.	-54
Cc1ccccc1CN1CCCN(Cc2ccc(Cl)cc2)S1(=O)=O	.	/	.	.	.	?
CN1C(=O)C(Cc2ccsc2)C(=O)N(C)C1=O	28µM	.	.	.	.	.
CC(=O)O[C@H]1C[C@H](O[C@H]2[C@@H](O)C[C@H](O[C@H]3[C@@H](O)C[C@H](OC4CC[C@@]5(C)[C@H](CC[C@@H]6[C@@H]5CC[C@]5(C)[C@@H](C7=CC(=O)OC7)CC[C@]65O)C4)O[C@@H]3C)O[C@@H]2C)O[C@H](C)[C@H]1O[C@@H]1O[C@H](CO)[C@@H](O)[C@H](O)[C@H]1O (stereo partly specified)	/	/	/	/	.	/
CN1C(=O)/C(=C/c2ccc(N3CCCCCC3)o2)C(=O)NC1=S	.	.	?	.	.	-56
Cc1ccc(NC(=O)c2cc(S(=O)(=O)N3CCOCC3)c(Cl)cc2Cl)cc1	.	/	/	/	.	/
COC(=O)C1=C(c2cc3ccccc3o2)C[C@@H]2CC[C@H]1N2C(=O)NCc1ccccc1	.	/	/	.	.	-50
C[n+]1c(-c2ccccc2)cc(CCCCc2cc(-c3ccccc3)[n+](C)c(-c3ccccc3)c2)cc1-c1ccccc1	.	.	.	.	.	-73
O=C(CN1C(=O)CN=C(c2ccccc2)c2ccccc21)NCc1ccco1	.	.	.	.	.	-61
COC(=O)C1=C(c2cc3ccccc3o2)C[C@@H]2CC[C@H]1N2C(=O)NCCCOC(C)C	.	/	/	.	.	.
CCc1cc(OC)c(C[C@@H](C)N)cc1OC	/	/	/	/	.	/
CC[C@@]1(C(=O)OC)N[C@H](CN(C)C(=O)Nc2ccc(OC)cc2)[C@@H]2C(=O)N(Cc3ccccc3)C(=O)[C@@H]21	?	/	/	.	.	.
CCCCCCC(C)(C)c1ccc([C@@H]2C[C@H](O)CC[C@H]2CCCO)c(O)c1	.	.	/	/	70	.
COc1ccc(C(=O)CN2CCCCC2)cc1	.	.	/	13µM	.	.
CC(=O)c1cccc(OCC(O)CN2CC=C(c3ccccc3)CC2)c1 (stereo unspecified)	.	.	.	.[7.66 µM]	73	.
C[C@H]1CC[C@]2(NC1)O[C@H]1C[C@H]3[C@@H]4CC[C@H]5C[C@@H](O)CC[C@]5(C)[C@H]4CC[C@]3(C)[C@H]1[C@@H]2C	/	/	/	/	.	/
CN1CC(C(=O)c2ccc([N+](=O)[O-])cc2)C(c2ccc(Cl)cc2)C1 (stereo unspecified)	.	/	?	.	.	-59
C=C1C(C)C2C(Cc3ccccc3)NC(=O)C23C(OC(C)=O)C=CC(C)(O)CC(C)CC=CC3C1O (stereo unspecified)	.	/	/	.	.	.
CCN1CC=C(c2c[nH]c3ccccc23)CC1	.	.	.	.	.	-71
SMILES	PTHR1 ag	CBFb-RUNX1 inh	MBNL1-CUG inh	a7 integrin act	DRD3 agonist	D3 antag
COc1ccc(F)cc1C(=O)C1CCCN(Cc2cnc(C)s2)C1 (stereo unspecified)	.	.	.	.	.	?
CCC(=O)C(CC(C)N(C)C)(c1ccccc1)c1ccccc1 (stereo unspecified)	/	/	/	/	.	/
CC(C)=CCN1CC[C@@]2(C)c3cc(O)ccc3CC1C2C (stereo partly specified)	.	/	/	/	.	?
COc1ccc(-c2cc(-c3ccccc3)[n+](C)c(-c3ccccc3)c2)cc1	.	.	?	.	.	.
O=C(C1CCC(=O)N1C1CCCC1)N1CCC2(CC1)OCCO2 (stereo unspecified)	.	.	.	.	.	.
COc1ccc(C(=O)C2CN(C)CC2c2ccc(Cl)cc2)cc1 (stereo unspecified)	.	.	.	?	.	.
Nc1ccc([N+](=O)[O-])cc1N	/	.	/	/	/	/
Oc1ccc2ccccc2c1CN1CC=C(c2ccccc2)CC1	.	.	.	.	.	?
Cc1ccc(CN2C(=O)c3ccccc3Sc3ccc(C(=O)N4CCC5(CC4)OCCO5)cc32)cc1	.	/	/	/	.	/
Oc1ccc(Br)cc1CN1CCN(c2ccccc2)CC1	.	.	.	.	.	-95
CCCN1CCO[C@@H]2c3cc(O)ccc3OC[C@H]21	.	.	/	/	146	.
COc1cc(/C=C2\C[C@H]3[C@@H]4CC=C5C[C@@H](N6CCCC6)CC[C@]5(C)[C@H]4CC[C@]3(C)[C@H]2O)cc(OC)c1OC	.	/	/	.	.	-70
CN(C)c1cccc(CN2CCN(c3ccccc3)CC2)c1	.	/	/	/	.	-85
C[n+]1c2ccccc2nc2ccc(NCCO)cc21	.	/	?	.	.	-54
COC(=O)C1=C(c2cc3ccccc3o2)C[C@@H]2CC[C@H]1N2C(=O)NCCNC(C)=O	.	/	/	.	41	.
N#CC1c2ccccc2C=CN1C(=O)c1ccc(N(CCCl)CCCl)cc1 (stereo unspecified)	.	/	/	.	.	-81
CN1C(=O)C(Cc2ccccc2)C(=O)N(C)C1=O	.	/	/	.	.	.
COc1ccc(OC)c(CN2CCCC(C(=O)c3sccc3C)C2)c1 (stereo unspecified)	.	.	.	.	.	-82
O=C(CCN1CC=C(c2ccccc2)CC1)NCc1ccccc1	.	/	/	.	.	-69
CC(C)=CCN1CC[C@@]2(C)c3cc(O)ccc3C[C@@H]1C2C (stereo partly specified)	.	/	/	/	.	-58
CC1CCCN(CCCNC(=O)c2ccc3c(c2)N(Cc2cccc(Cl)c2)C(=O)c2ccccc2S3=O)C1 (stereo unspecified)	.	/	/	.	.	-117
COc1ccc(C(=O)C2CCCN(Cc3ccc(C)s3)C2)c(OC)c1 (stereo unspecified)	.	.	.	.	.	-69

From PubChem BioAssay
